These results are taken from ChEMBL document CHEMBL3988442, “University of Dundee, Small-Polar-MMV Screening Library” (2021).

For some of these results: Potency and affinity values are given separately.

Design in all cases: scale not given: direction of the effect not stated beside the values
In experiment [1] the target is Protein translocase subunit SecA (Escherichia coli (strain K12)) (UniProt P10408). Kind of experiment: Assay to Identify E. coli SecA ATPase Inhibitors. The format is functional. To be noted: 30 µM.
Protein translocase subunit SecA (Escherichia coli (strain K12)), sequence (P10408 whole entry): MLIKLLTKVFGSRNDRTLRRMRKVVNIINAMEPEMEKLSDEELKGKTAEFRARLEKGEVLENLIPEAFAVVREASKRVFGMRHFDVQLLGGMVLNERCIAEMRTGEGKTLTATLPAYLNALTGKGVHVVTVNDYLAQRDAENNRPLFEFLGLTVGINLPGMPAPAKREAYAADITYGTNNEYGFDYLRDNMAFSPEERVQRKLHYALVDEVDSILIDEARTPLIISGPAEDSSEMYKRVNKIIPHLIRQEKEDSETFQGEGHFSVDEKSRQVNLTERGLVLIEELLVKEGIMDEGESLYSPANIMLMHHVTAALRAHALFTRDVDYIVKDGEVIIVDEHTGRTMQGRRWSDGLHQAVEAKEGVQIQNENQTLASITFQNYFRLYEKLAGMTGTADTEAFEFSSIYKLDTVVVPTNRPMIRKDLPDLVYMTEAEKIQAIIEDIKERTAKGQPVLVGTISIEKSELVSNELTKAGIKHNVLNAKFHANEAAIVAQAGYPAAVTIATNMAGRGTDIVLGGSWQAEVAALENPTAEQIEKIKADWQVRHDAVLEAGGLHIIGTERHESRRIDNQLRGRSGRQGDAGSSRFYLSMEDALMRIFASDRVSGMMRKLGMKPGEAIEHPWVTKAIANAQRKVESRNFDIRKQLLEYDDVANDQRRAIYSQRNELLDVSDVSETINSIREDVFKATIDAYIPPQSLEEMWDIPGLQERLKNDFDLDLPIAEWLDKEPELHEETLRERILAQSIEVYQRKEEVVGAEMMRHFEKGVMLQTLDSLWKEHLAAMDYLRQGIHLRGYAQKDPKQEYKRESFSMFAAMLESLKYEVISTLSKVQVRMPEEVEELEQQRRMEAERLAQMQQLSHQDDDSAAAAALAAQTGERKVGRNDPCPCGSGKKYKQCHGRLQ
Experiment [2] concerns the target T1, Ubiquitin-activating enzyme e1, putative (Leishmania donovani (strain BPK282A1)) (UniProt E9BSI1).
T1 sequence (whole entry): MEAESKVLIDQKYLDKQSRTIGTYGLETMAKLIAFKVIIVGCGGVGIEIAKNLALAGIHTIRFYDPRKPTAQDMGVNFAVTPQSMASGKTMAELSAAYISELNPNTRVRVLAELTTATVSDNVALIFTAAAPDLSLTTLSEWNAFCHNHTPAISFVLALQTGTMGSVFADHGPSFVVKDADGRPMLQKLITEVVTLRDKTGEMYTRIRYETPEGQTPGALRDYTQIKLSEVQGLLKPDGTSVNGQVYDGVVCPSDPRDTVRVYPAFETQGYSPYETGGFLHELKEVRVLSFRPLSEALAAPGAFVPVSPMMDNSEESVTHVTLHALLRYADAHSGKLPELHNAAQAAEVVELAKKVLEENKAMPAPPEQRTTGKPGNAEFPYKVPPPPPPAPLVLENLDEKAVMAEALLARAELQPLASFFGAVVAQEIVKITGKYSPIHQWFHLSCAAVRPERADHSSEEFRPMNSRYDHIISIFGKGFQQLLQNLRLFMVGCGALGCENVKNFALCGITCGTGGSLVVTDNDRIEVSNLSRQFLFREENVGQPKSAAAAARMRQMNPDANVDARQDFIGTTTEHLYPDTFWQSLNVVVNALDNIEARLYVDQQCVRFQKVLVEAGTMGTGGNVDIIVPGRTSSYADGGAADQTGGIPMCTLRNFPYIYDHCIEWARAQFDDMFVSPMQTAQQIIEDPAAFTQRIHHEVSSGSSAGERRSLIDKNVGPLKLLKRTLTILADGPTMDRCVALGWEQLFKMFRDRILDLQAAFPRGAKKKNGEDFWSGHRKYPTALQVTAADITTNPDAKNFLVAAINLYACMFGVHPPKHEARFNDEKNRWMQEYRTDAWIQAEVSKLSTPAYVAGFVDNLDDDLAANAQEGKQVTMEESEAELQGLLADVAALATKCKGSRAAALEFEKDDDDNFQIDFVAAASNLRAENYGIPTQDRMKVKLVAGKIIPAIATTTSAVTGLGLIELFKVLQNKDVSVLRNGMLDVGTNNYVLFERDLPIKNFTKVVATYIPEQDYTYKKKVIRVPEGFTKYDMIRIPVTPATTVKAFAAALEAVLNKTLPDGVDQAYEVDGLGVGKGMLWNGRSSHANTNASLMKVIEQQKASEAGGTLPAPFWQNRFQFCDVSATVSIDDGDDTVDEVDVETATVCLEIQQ
As to the kind of experiment: Leishmania donovani Ubiquitin Activating Enzyme (LdE1). The format is functional. To be noted: 30 µM.

Experiment [3] concerns the target AMP-activated protein kinase, AMPK (Homo sapiens) (UniProt P54646+O43741+P54619+Q9UGJ0+Q9Y478+Q13131+Q9UGI9). Kind of experiment: AMP-dependent Kinase enzyme assay. An in vitro enzyme assay that detects ADP turnover that is directly proportional to AMPK activity. This uses naive AMPK that is activated during the assay with MK-8722. The format is functional. As to conditions: 30 µM.

For experiment [4], the target named is Sialic acid-binding Ig-like lectin 9 (Homo sapiens) (UniProt Q9Y336). As to the kind of experiment: Hs-Siglec9 ALPHAscreen SOP 20170721. To be noted: 10 µM.
Sialic acid-binding Ig-like lectin 9 (Homo sapiens), sequence (Q9Y336 whole entry): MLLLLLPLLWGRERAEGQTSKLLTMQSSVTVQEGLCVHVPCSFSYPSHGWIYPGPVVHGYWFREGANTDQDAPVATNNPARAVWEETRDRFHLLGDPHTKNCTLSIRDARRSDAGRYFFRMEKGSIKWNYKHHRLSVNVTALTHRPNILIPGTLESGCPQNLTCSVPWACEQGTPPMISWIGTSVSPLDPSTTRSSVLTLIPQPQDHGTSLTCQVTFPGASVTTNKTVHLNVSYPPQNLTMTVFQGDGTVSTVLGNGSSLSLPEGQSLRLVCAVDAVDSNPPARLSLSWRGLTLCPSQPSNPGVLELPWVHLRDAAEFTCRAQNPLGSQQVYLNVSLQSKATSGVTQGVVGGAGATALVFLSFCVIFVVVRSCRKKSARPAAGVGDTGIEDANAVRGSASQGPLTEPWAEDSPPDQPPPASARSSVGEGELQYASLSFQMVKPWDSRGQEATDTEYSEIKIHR
Experiment [5] relates to Trypanosoma cruzi. As to the kind of experiment: Trypanosoma cruzi phosphomannomutase and mannose-1-phosphate guanylyltransferase assay. In kind it is functional. As to conditions: 10 µM.
In experiment [6] the target is T2, Arginase-2, mitochondrial (Homo sapiens) (UniProt P78540).
T2 sequence (whole entry): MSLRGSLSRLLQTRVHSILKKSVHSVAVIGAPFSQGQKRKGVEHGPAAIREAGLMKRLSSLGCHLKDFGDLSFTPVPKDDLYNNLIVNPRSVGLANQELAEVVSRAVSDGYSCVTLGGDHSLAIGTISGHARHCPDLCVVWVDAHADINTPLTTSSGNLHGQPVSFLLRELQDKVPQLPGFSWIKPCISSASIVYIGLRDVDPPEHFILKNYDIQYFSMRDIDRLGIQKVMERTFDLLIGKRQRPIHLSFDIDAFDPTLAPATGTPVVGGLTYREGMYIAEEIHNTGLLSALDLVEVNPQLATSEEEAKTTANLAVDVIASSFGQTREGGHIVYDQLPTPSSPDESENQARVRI
Kind of experiment: in vitro enzyme assay to detect the production of urea directly proportional to the activity of Arginase II. Further: in the data most compounds retested in dose-response had high values. In kind it is functional. As to conditions: 33.3 µM.

In experiment [7] the target is T3, Proteasome subunit beta (Trypanosoma cruzi) (UniProt O96673).
T3 sequence (whole entry): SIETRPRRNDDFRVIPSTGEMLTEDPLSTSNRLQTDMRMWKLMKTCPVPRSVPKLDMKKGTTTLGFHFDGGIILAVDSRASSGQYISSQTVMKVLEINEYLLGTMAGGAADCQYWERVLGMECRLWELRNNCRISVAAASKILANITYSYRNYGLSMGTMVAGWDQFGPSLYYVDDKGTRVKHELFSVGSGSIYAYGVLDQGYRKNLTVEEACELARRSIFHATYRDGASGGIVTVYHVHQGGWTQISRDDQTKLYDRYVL
Kind of experiment: Trypanosoma cruzi proteasome chymotrypsin-like activity (TcProtChymo) assay. Further: in the data most compounds retested in dose-response had high values. To be noted: 9.37 µM. The format is functional.

Experiment [8] is filed under the species Homo sapiens. Kind of experiment: To identify inhibition of the IFN signalling (Jak-Stat) pathway via expression of an eGFP reporter gene under the control of an IFN-stimulated response element (ISRE) containing MxA promoter. In kind it is functional. As to conditions: 30 µM.
Experiment [9] concerns the target T4, Tyrosyl-tRNA synthetase, putative (Trypanosoma cruzi (strain CL Brener)) (UniProt Q4DSP6).
T4 sequence (whole entry): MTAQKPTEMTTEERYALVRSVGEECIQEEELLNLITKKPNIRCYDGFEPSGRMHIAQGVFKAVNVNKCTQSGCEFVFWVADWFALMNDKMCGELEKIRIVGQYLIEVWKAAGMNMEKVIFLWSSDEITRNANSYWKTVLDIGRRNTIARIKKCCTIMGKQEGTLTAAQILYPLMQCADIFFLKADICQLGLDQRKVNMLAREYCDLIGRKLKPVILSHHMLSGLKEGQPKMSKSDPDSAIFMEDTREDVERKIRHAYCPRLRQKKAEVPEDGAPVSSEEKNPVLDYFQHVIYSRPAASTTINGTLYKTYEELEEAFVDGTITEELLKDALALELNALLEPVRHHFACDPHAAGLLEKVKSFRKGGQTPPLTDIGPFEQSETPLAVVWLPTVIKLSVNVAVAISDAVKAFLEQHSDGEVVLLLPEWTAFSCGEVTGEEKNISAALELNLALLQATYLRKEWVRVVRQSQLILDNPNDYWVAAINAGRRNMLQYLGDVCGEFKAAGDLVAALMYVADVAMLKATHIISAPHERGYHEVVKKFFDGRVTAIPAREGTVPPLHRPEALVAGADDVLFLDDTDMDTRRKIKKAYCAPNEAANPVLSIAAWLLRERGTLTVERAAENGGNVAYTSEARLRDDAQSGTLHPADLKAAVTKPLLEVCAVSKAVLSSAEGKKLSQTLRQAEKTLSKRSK
Kind of experiment: Trypanosoma cruzi tyrosyl tRNA synthetase (TcYRS) _High Tyrosine SOP. Further: in the data most compounds retested in dose-response had high values. The format is functional. As to conditions: 30 µM.

Experiment [10] has as its target T4, Tyrosyl-tRNA synthetase, putative (Trypanosoma cruzi (strain CL Brener)). As to the kind of experiment: Trypanosoma cruzi tyrosyl tRNA synthetase (TcYRS) SOP. The format is functional. To be noted: 30 µM.
Experiment [11] deals with Chromo domain-containing protein 1 (Saccharomyces cerevisiae (strain ATCC 204508 / S288c) (Baker's yeast)) (UniProt P32657). Kind of experiment: ScCHD-1 Enzyme Inhibition Assay. Further: in the data most compounds retested in dose-response had high values. In kind it is functional. As to conditions: 30 µM.
Chromo domain-containing protein 1 (Saccharomyces cerevisiae (strain ATCC 204508 / S288c) (Baker's yeast)), sequence (P32657 whole entry, the tested form may be a part): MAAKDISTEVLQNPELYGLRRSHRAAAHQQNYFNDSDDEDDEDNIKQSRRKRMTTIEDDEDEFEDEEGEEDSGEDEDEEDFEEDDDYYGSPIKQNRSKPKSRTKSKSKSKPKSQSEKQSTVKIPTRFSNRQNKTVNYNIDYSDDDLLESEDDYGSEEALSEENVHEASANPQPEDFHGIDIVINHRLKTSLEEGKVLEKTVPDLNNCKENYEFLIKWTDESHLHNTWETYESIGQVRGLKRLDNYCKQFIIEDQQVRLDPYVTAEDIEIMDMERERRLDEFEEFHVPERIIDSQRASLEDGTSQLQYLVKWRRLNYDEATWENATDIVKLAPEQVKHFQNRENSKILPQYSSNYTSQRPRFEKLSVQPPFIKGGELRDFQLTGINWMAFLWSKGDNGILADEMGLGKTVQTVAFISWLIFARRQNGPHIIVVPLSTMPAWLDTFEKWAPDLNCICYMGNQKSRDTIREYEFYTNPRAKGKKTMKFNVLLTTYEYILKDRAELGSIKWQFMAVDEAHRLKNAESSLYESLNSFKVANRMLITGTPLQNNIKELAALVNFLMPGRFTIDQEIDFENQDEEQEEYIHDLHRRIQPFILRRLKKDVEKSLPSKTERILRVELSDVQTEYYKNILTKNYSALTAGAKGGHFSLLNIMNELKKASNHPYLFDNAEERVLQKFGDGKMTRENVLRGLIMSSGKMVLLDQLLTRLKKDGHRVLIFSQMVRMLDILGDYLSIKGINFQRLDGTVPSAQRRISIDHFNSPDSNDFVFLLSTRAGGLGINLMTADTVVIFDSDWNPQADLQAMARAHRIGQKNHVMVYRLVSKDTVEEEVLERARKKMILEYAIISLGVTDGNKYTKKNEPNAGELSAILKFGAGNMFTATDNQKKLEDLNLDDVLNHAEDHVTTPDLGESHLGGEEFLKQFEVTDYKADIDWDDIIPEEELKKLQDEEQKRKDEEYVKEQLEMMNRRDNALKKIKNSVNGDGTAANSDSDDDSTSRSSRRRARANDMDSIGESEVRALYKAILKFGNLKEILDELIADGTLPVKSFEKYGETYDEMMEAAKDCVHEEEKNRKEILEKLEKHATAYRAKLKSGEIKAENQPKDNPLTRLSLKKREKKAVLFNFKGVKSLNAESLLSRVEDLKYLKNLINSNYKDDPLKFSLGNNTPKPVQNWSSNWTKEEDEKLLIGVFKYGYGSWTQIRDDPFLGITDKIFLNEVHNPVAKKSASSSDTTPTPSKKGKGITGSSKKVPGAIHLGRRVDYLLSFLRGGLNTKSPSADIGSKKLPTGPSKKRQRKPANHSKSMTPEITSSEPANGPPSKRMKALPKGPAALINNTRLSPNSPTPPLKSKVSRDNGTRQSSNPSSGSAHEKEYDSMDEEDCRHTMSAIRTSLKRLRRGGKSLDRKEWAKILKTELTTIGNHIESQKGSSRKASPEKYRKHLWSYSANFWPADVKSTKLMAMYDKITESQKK

Take `Cc1nc(C(C)C)sc1C(=O)NS(=O)(=O)c1ccc(C#N)cc1`: the Percent Effect is -1.22% in experiment [1]; 8.11% in experiment [2]; -3.43% in [3]; 18.3% in experiment [4]; 5.99% in [5]; 9.52% in experiment [6]. Also, the Percent Effect is 11.9% in experiment [7]; -9.57% in experiment [8]; 4.76% in [9]; 9.76% in experiment [10]; -5.85% in experiment [11].
In the case of `NC(=O)C1CCN(c2nc3nccc(-c4ccccc4)c3c(=O)[nH]2)CC1`, the Percent Effect was -4.01% in experiment [1]; 2.74% in experiment [2]; -6.46% in [3]; 3.02% in experiment [4]; 6.75% in [5]; -7.19% in [6]. The Percent Effect was 14.8% in experiment [7]; 5.49% in experiment [8]; 1.04% in experiment [9]; 6.17% in experiment [10]; -5.09% in experiment [11].
Turning to `O=C(c1ccc(C2CCCO2)s1)N1CCN(c2ccccc2F)CC1` (stereo unspecified), the Percent Effect in [1] is -2.34%; in experiment [2], 16.2%; in experiment [3] it was -2.01%; in experiment [4], 21.1%; in experiment [5] it was 3.67%; in experiment [6], 30%. The Percent Effect in experiment [7] was 14.1%; in experiment [8], -6.24%; in experiment [9], 5.82%; in [10], 14.6%; in experiment [11], -4.16%.
Take `O=S(=O)(N(Cc1ccccn1)C1CC1)N1CCCC1c1ccco1` (stereo unspecified): the Percent Effect in [1] was -4.42%; in experiment [2] it was 16.2%; in [3], 0.691%; in experiment [4], 9.84%; in [5] it was 5.66%; in [6], -2.77%. Also, the Percent Effect is 0.359% in experiment [7]; 5.33% in experiment [8]; 3.96% in experiment [9]; 18.3% in experiment [10]; -5.26% in experiment [11].
For `COc1ccc(NC(=O)CCC2CCCN(Cc3ncon3)C2)cc1Cl` (stereo unspecified), the Percent Effect in [1] was -3.35%; in experiment [2] it was 10.7%; in experiment [3] it was -3.08%; in experiment [4], 17.1%; in experiment [5] it was 2.82%; in experiment [6] it was 7.81%. The Percent Effect in [7] is 24.8%; in experiment [8], -6.37%; in [9], 8.2%; in experiment [10], 18.5%; in experiment [11], 92.7%.
`Cc1cc(N(C)Cc2cc(C)on2)n2nc(C)c(C)c2n1`: the Percent Effect in experiment [1] was 1.74%; in experiment [2], 4.17%; in experiment [3], -0.739%; in experiment [4] it was -6.39%; in experiment [5], -6.71%; in [6] it was 1.32%. For the same molecule, the Percent Effect in experiment [7] was 11.4%; in experiment [8] it was 10.3%; in [9], 2.1%; in experiment [10] it was 7.69%; in experiment [11], -5.04%.
Turning to `Cc1nc(C)n(CC2CCCN(CCCOc3ccccc3)C2)n1` (stereo unspecified), the Percent Effect in experiment [1] is -3.18%; in [2], 1.27%; in [3], 8.34%; in [4], 3.65%; in experiment [5], -0.718%; in [6] it was 1.07%. Further, the Percent Effect in [7] is -1.37%; in [8], -1.23%; in experiment [9], 3.12%; in experiment [10] it was 12.7%; in experiment [11] it was -5.2%.
`CN1CCCC1CNC(=O)c1nnn(-c2ccc(F)cc2)c1C1CC1` (stereo unspecified): the Percent Effect was -5.49% in [1]; 0% in [2]; 1.3% in [3]; 3.88% in [4]; -5.86% in [5]; 0% in [6]. The Percent Effect is 8.2% in experiment [7]; 10.9% in [8]; 4.95% in experiment [9]; 3.66% in experiment [10]; -4.68% in [11].
As for `COc1ncccc1C(=O)N1CC[C@H]2C[C@@H](C)O[C@@H]2C1`, the Percent Effect is -0.702% in experiment [1]; 17.3% in [2]; 0.286% in [3]; -4.21% in experiment [4]; -0.589% in [5]; -6.51% in [6]. The Percent Effect in experiment [7] was 15.5%; in experiment [8], -1.15%; in experiment [9], 3.17%; in experiment [10] it was 10.3%; in [11], -9.15%.
With `Cc1ccc(C(=O)N2CCn3cc(CN4CCCCC4)nc3C2)o1`, the Percent Effect in experiment [1] is -1.62%; in [2], -2.6%; in experiment [3] it was 0.425%; in experiment [4], -11.1%; in experiment [5], -1.48%; in experiment [6], 21.3%. Besides, the Percent Effect in experiment [7] is 5.57%; in [8], 1.99%; in experiment [9], -4.23%; in experiment [10] it was -6.41%; in [11], 8.37%.
Consider `CCc1nc(CN2CCCN(C(=O)c3cnc[nH]3)CC2)cs1`, for which the Percent Effect in experiment [1] is -0.253%; in [2], -2.7%; in experiment [3], 2.03%; in experiment [4], 4.57%; in experiment [5] it was 2.14%; in [6] it was -1.66%. In addition, the Percent Effect in [7] is 12.9%; in experiment [8] it was 2.83%; in experiment [9] it was 3.96%; in [10] it was 1.22%; in experiment [11] it was 4.62%.
